Laboratory results taken from PubChem BioAssay (NCI).
This is part of a sample that, as a whole, favours compounds with a hit. Of some 83,000 tested, about 20% had one in any assay.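 Negative percent growth values reflect cell death: -40 means 40% of the cells present at the start died, and -100 means all died.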 Values without a mark were called inactive. Activity calls are given as the source filed them. The calls were made as follows: active = growth percent below 10; inactive = the rest.

tested on: COLO 205 colon; assay: NCI-60 one-dose screen, 48 h (100 = growth as untreated, 0 = no growth, -100 = all killed); conditions: 10 µM unless noted

Row | SMILES | growth
1 | O=[N+]([O-])c1cc2c(cc1Br)-c1ccccc1C2 | 84.6%
2 | Clc1ccc(Nc2nc(Nc3ccccc3)nc(Nc3ccc(-c4cc(-c5ccc(Cl)cc5)on4)cc3)n2)cc1 | 69.8%
3 | Cc1cc(=O)c2c(C)ccc(C)c2[nH]1 | 125%
4 | Cc1cc(=O)[nH]n1-c1cc(Cl)ccc1N | 103%
5 | CC(C)OC1=C(Cl)C(=O)c2ccccc2C1=O | 97.7%
6 | COc1cccc(C2CC(=O)Nc3cc4c(cc32)OCO4)c1OC (stereo not drawn) | 107%
7 | COc1ccccc1CNCCCCCCCCCCCCN1C(=O)c2ccc3c4c(ccc(c24)C1=O)C(=O)N(CCCCCCCCCCCCNCc1ccccc1OC)C3=O | 109%
8 | O=C1C=CC(=O)N1CCCCCCCCCCN1C(=O)C=CC1=O | 65.7%
9 | Cc1ccc(N=c2nc3sc4c(C)ccc(C)c4n3c(N)c2C#N)cc1 | 108%
10 | COc1cc2nc(SCc3cc(OC)c(OC)c(OC)c3)n(-c3ccccc3OC)c(=O)c2cc1OC | 118%
11 | Cc1nc2nc(C(F)(F)F)[nH]c2nc1C | 108%
12 | CC(C)(C)[Si](C)(C)OC1[C@@H](CNC(=O)NC(=O)CCl)O[C@@H](n2cnc3c(N)ncnc32)[C@H]1O[Si](C)(C)C(C)(C)C (stereo partly drawn) | -16.8% (active)
13 | Fc1ccccc1Nc1ccc2nnc(-c3ccncc3)n2n1 | 106%
14 | NC(=O)c1nc2c([nH]c1=O)CCCC2 | 101%
15 | CCN1CCN(C(=S)SCC(=O)Nc2nc3ccc(OC)cc3s2)CC1 | 112%
16 | O=C(NCc1cccnc1)c1ccc([N+](=O)[O-])o1 | -77% (active)
17 | N#CC1=C(N)Oc2cc(N)ccc2C1c1ccc(F)cc1 (stereo not drawn) | 82.9%
18 | O=c1[nH]c(-c2ccncc2)nc2sc3c(c12)CCCCCC3 | 106%
19 | CC1SC(c2cccc(Oc3ccccc3)c2)N(CCc2cccs2)C1=O (stereo not drawn) | -60.1% (active)
20 | COc1ccc(-c2c(-c3cc4c(c(OC)c3OC)OCO4)noc2N)cc1 | -2.51% (active)

Row | SMILES | growth
21 | c1ccc(-c2n(Cc3ccc4ccccc4n3)c3ccccc3[n+]2Cc2ccc3ccccc3n2)cc1 | -69.2% (active)
22 | O=S(=O)(Nc1ncccn1)c1ccc(Nc2ccc3nnc(-c4ccncc4)n3n2)cc1 | 107%
23 | CC(=O)c1cc(C)c(OC(=O)c2ccccc2)c(C)c1 | 93.9%
24 | Oc1ccccc1/C=N/Nc1nc2ccccc2s1 | 38%
25 | O=C1NC(=S)S/C1=C\c1cccc([N+](=O)[O-])c1 | 110%
26 | COCCOC1=C(Cl)C(=O)c2ccccc2C1=O | 35.4%
27 | O=C1NC(=O)C(CSc2ccccc2)(c2ccccc2)N1 (stereo not drawn) | 98%
28 | Clc1ccccc1Nc1ccc2nnc(-c3ccncc3)n2n1 | 106%
29 | COc1cc(CNCCCN2C(=O)c3ccc4c5c(ccc(c35)C2=O)C(=O)N(CCCNCc2cc(OC)c(OC)c(OC)c2)C4=O)cc(OC)c1OC | -92.6% (active)
30 | O=C1C(OCCOc2ccccc2)=C(OCCOc2ccccc2)C(=O)c2ccccc21 | 102%
31 | COc1ccc(OC)c(C2C(C#N)=C(N)Oc3cc(O)ccc32)c1 (stereo not drawn) | 101%
32 | O=C1c2ccccc2C(=O)c2c(Nc3ccc(CCO)cc3)ccc(O)c21 | 49.1%
33 | CCOC(=O)c1c(Cl)c2c(n1Cc1ccc(OC)cc1)-c1oncc1CCC2 | 93.2%
34 | Cc1oc2c(c1C(=O)N1CC[C@@H](N)C1)C(=O)c1c(c(O)c3ccccc3c1O)C2=O | 13.1%
35 | O=C1c2[nH]cc(CN[C@@H]3CCCN3)c2C(=O)c2c1c(O)c1ccccc1c2O | -79.8% (active)
36 | O=C1C(N2CCOCC2)=Cc2cccc3cccc1c23 | 93.7%
37 | COc1ccc(Cn2c(Br)c3c(c2-c2cc(OC)c(OC)c(OC)c2)CCc2sc(N)nc2-3)cc1 | -10.6% (active)
38 | Nc1nc2c(s1)CCc1c-2c(Br)n(Cc2ccccc2)c1Br | 85.6%
39 | COC(=O)/C=C1/CCC2C3CCC4=CC(=O)C(Br)CC4(C)C3C(=O)CC12C (stereo not drawn) | 80.2%

tested on: DU-145 prostate; assay: as above; conditions: 10 µM unless noted

Row | SMILES | growth
40 | O=[N+]([O-])c1cc2c(cc1Br)-c1ccccc1C2 | 113%
41 | Clc1ccc(Nc2nc(Nc3ccccc3)nc(Nc3ccc(-c4cc(-c5ccc(Cl)cc5)on4)cc3)n2)cc1 | 32.6%
42 | Cc1cc(=O)c2c(C)ccc(C)c2[nH]1 | 115%
43 | Cc1cc(=O)[nH]n1-c1cc(Cl)ccc1N | 132%
44 | CC(C)OC1=C(Cl)C(=O)c2ccccc2C1=O | 119%
45 | COc1cccc(C2CC(=O)Nc3cc4c(cc32)OCO4)c1OC (stereo not drawn) | 103%
46 | COc1ccccc1CNCCCCCCCCCCCCN1C(=O)c2ccc3c4c(ccc(c24)C1=O)C(=O)N(CCCCCCCCCCCCNCc1ccccc1OC)C3=O | 51.2%
47 | O=C1C=CC(=O)N1CCCCCCCCCCN1C(=O)C=CC1=O | 80.1%
48 | Cc1ccc(N=c2nc3sc4c(C)ccc(C)c4n3c(N)c2C#N)cc1 | 105%
49 | COc1cc2nc(SCc3cc(OC)c(OC)c(OC)c3)n(-c3ccccc3OC)c(=O)c2cc1OC | 81.8%
50 | Cc1nc2nc(C(F)(F)F)[nH]c2nc1C | 115%
51 | CC(C)(C)[Si](C)(C)OC1[C@@H](CNC(=O)NC(=O)CCl)O[C@@H](n2cnc3c(N)ncnc32)[C@H]1O[Si](C)(C)C(C)(C)C (stereo partly drawn) | 23%
52 | Fc1ccccc1Nc1ccc2nnc(-c3ccncc3)n2n1 | 110%
53 | NC(=O)c1nc2c([nH]c1=O)CCCC2 | 108%
54 | CCN1CCN(C(=S)SCC(=O)Nc2nc3ccc(OC)cc3s2)CC1 | 106%
55 | O=C(NCc1cccnc1)c1ccc([N+](=O)[O-])o1 | -67.6% (active)
56 | N#CC1=C(N)Oc2cc(N)ccc2C1c1ccc(F)cc1 (stereo not drawn) | 93.1%
57 | O=c1[nH]c(-c2ccncc2)nc2sc3c(c12)CCCCCC3 | 77.5%
58 | CC1SC(c2cccc(Oc3ccccc3)c2)N(CCc2cccs2)C1=O (stereo not drawn) | -6.09% (active)
59 | COc1ccc(-c2c(-c3cc4c(c(OC)c3OC)OCO4)noc2N)cc1 | 12.2%

Row | SMILES | growth
60 | c1ccc(-c2n(Cc3ccc4ccccc4n3)c3ccccc3[n+]2Cc2ccc3ccccc3n2)cc1 | 17.5%
61 | O=S(=O)(Nc1ncccn1)c1ccc(Nc2ccc3nnc(-c4ccncc4)n3n2)cc1 | 108%
62 | CC(=O)c1cc(C)c(OC(=O)c2ccccc2)c(C)c1 | 102%
63 | Oc1ccccc1/C=N/Nc1nc2ccccc2s1 | 48%
64 | O=C1NC(=S)S/C1=C\c1cccc([N+](=O)[O-])c1 | 111%
65 | COCCOC1=C(Cl)C(=O)c2ccccc2C1=O | 38.7%
66 | O=C1NC(=O)C(CSc2ccccc2)(c2ccccc2)N1 (stereo not drawn) | 123%
67 | Clc1ccccc1Nc1ccc2nnc(-c3ccncc3)n2n1 | 114%
68 | COc1cc(CNCCCN2C(=O)c3ccc4c5c(ccc(c35)C2=O)C(=O)N(CCCNCc2cc(OC)c(OC)c(OC)c2)C4=O)cc(OC)c1OC | -95.6% (active)
69 | O=C1C(OCCOc2ccccc2)=C(OCCOc2ccccc2)C(=O)c2ccccc21 | 56.7%
70 | COc1ccc(OC)c(C2C(C#N)=C(N)Oc3cc(O)ccc32)c1 (stereo not drawn) | 107%
71 | O=C1c2ccccc2C(=O)c2c(Nc3ccc(CCO)cc3)ccc(O)c21 | 60.7%
72 | CCOC(=O)c1c(Cl)c2c(n1Cc1ccc(OC)cc1)-c1oncc1CCC2 | 118%
73 | Cc1oc2c(c1C(=O)N1CC[C@@H](N)C1)C(=O)c1c(c(O)c3ccccc3c1O)C2=O | 24%
74 | O=C1c2[nH]cc(CN[C@@H]3CCCN3)c2C(=O)c2c1c(O)c1ccccc1c2O | -98.6% (active)
75 | O=C1C(N2CCOCC2)=Cc2cccc3cccc1c23 | 104%
76 | COc1ccc(Cn2c(Br)c3c(c2-c2cc(OC)c(OC)c(OC)c2)CCc2sc(N)nc2-3)cc1 | 12.4%
77 | Nc1nc2c(s1)CCc1c-2c(Br)n(Cc2ccccc2)c1Br | 109%
78 | COC(=O)/C=C1/CCC2C3CCC4=CC(=O)C(Br)CC4(C)C3C(=O)CC12C (stereo not drawn) | 75%
